Shown are actives, neighbours in structure and some others; about 4.2% of the full set was active somewhere.
RecA splice inh = Mtb RecA intein splicing inhibitors, primary screen, biochemical, fluorescence, HTS. Protein RecA (Mycobacterium tuberculosis (strain ATCC 25618 / H37Rv)), P9WHJ3. cell-free RecA intein splicing. inhibition, % (concentration not given with the values). 290,000 compounds, 0.75% hits; in the data active means inhibition above about 30%;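 further: 0% = vehicle wells and 100% = reference inhibitor control wells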
Target sequence (P9WHJ3 whole entry, looked up, canonical isoform): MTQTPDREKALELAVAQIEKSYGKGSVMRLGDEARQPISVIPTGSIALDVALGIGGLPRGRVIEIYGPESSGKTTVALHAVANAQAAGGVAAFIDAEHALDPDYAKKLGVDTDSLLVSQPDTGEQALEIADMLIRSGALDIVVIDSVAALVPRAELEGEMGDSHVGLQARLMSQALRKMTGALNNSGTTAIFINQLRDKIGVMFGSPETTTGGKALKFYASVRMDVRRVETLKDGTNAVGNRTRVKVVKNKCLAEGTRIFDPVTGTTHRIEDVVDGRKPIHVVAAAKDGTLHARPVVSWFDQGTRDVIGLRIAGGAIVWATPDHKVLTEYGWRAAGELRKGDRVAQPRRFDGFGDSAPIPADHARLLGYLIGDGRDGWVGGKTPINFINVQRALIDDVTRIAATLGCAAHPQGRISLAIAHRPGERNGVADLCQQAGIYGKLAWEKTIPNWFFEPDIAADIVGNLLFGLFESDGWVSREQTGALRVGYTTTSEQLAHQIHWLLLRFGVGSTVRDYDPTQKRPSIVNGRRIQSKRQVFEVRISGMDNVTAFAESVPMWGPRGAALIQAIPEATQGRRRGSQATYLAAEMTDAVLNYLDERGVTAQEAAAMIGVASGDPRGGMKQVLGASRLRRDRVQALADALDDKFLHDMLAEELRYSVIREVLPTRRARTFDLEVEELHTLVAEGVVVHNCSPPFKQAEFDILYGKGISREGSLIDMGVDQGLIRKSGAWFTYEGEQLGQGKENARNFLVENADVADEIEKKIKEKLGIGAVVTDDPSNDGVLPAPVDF
GDH-TPI counter-1 = GDH-TPI coupling enzyme inhibitors, primary screen, artefact control for M. tuberculosis FBA inhibitor project, biochemical, absorbance, full deck. 360,000 compounds, 1.2% hits. GDH-TPI coupled enzyme counterscreen, NADH absorbance. inhibition, % at 4.8 µM; in the data active means inhibition above about 30%;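 further: 0% = DMSO wells and 100% = wells lacking the enzyme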
BJeLR lethal = MLPCN primary cell-based screen for lethality selective to Ras in HRASV12 cells | BJeLR (HRASV12) viability, CellTiter-Glo ATP luminescence, 48 h | inhibition, % (test concentration not listed) | 300,000 compounds, 0.17% hits; in the data active means inhibition above about 50%
PrPC TRFRET = inhibitors of human cell surface prion protein PrPC, primary screen, cell-based, TR-FRET. inhibition, % at 13.8 µM. Major prion protein (Homo sapiens), P04156. 370,000 compounds, 0.43% hits. AID 720596, 2013. TR-FRET read-out; in the data active means inhibition above about 24%; further: 0% = median of the test wells and 100% = reference compound wells
FBA Mtb inh = Mtb FBA enzyme inhibitors, primary screen, biochemical, fluorescence, strain H37Rv; inhibition, % at 1 µM; purified M. tuberculosis FBA, fluorescence read-out; Fructose-bisphosphate aldolase (Mycobacterium tuberculosis (strain ATCC 25618 / H37Rv)), …; 360,000 compounds, 2.3% hits;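 further: 0% = vehicle and 100% = reference inhibitor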
Mtb FBA confirm = M. tuberculosis aldolase blockers, biochemical, fluorescence, strain H37Rv, confirmation; shares compounds with FBA Mtb inh; purified M. tuberculosis FBA, fluorescence read-out; inhibition, % at 1 µM; 5,600 compounds, 78% hits; AID 651616, 2012;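 further: 0% = vehicle wells and 100% = reference inhibitor wells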
GDH-TPI counter-2 = GDH-TPI coupling enzyme inhibitors, artefact control for M. tuberculosis FBA inhibitor project, biochemical, fluorescence, high throughput; shares compounds with FBA Mtb inh; inhibition, % at 1 µM; GDH-TPI coupled enzyme counterscreen; 5,600 compounds, 81% hits; in the data active means inhibition above about 10%
The depositor's hits bear a star; . = no result given; + = active, no number. Unless noted, no stated cut-off is given here; in the data, active means inhibition above about 27%; inactive means the rest.

SMILES	RecA splice inh	GDH-TPI counter-1	BJeLR lethal	PrPC TRFRET	FBA Mtb inh	Mtb FBA confirm	GDH-TPI counter-2
COc1ccc(N2CCN(CCCNC(=O)COc3ccc(F)cc3)CC2)cc1	.	.	.	-9	.	.	.
COc1ccc(CCNC(=O)c2cc3c(=O)n4cccc(C)c4nc3n(CCCN3CCOCC3)c2=N)cc1	-3	-6	10	-20	18	.	.
COc1cc2cc(CN(CCO)S(=O)(=O)c3ccccc3)c(=O)[nH]c2cc1OC	-1	38*	1	9	38*	88*	71*
CSCCCNC(=O)c1oc(=O)c2ccccc2c1-c1ccc(C)cc1	.	.	.	-2	.	.	.
CC1(C)Cc2c(C#N)c(SCCO)nc(N3CCOCC3)c2CO1	0	5	-17	-1	1	.	.
O=[N+]([O-])c1ccc(-c2cc(-c3ccc(Cl)cc3)n[nH]2)cc1	3	27	4	-6	-1	.	.
CCN(CC)c1nc2c(s1)C(=O)NCCC2	-2	4	0	-3	-3	.	.
Cc1ccc(-c2cn3nc(C)c(C)nc3n2)cc1	-254	-3	7	-31	34*	3	3
CCN(CC)CCN(Cc1cc2cc3c(cc2[nH]c1=O)OCO3)C(=S)NCCCN(C)C	-5	30	-7	-3	35*	30*	28*
COc1ccc(NC(=O)c2sc3nc(C)nc(N4CCOCC4)c3c2C)c(OC)c1	-5	15	-1	4	2	.	.
Cc1ccc2[nH]c3c(c2c1)CCCC3C(N)=O (stereo not given)	-7	8	8	5	4	.	.
COC(=O)C1=C(C)N(Cc2ccc(Br)cc2)C(=S)NC1c1ccc(OC)cc1 (stereo not given)	.	.	.	5	.	.	.
CC(OC(=O)c1ccccc1NCCO)C(=O)Nc1ccc(S(=O)(=O)N2CCOCC2)cc1 (stereo not given)	-6	1	3	1	57*	58*	54*
CC(C)c1ccc(/C=N/NC(=O)c2cccc(S(=O)(=O)N3CCOCC3)c2)cc1	2	3	5	5	4	.	.
N#Cc1ccc(Cn2ccc3ccc(-c4ccc5ccn(Cc6ccccc6)c5c4)cc32)cc1	.	.	.	8	.	.	.
CCOC(CCNC(=O)c1cn(C)c(=O)c2c1c1ccccc1n2C)OCC	-1	12	10	2	15	.	.
COc1cc2nc(N3CCN(C(=O)[C@H]4COc5ccccc5O4)CC3)nc(N)c2cc1OC	2	3	-6	-10	82*	63*	38*
Nc1ccccc1C(=O)NCCCN1CCN(c2cccc(Cl)c2)CC1	3	1	-3	0	54*	69*	72*
COc1ccc2c(c1)[nH]c1c(=O)n(CCCN3CCOCC3)cnc12	-2	-1	2	9	4	.	.
Cc1cccc(Oc2coc3cc(OC(=O)c4cc5ccccc5oc4=O)ccc3c2=O)c1	-1	10	6	-5	16	.	.
CN1CCN(C(=O)c2cccc(-c3cnc4cnc(-c5ccccc5Oc5ccccc5)cn34)c2)CC1	.	5	.	-6	36*	113*	102*
Cc1cc(=O)oc2cc(OCC(=O)OC(C)C(=O)Nc3ccc(S(N)(=O)=O)cc3)ccc12 (stereo not given)	.	18	.	6	33*	82*	66*
O=c1[nH]c2cc3c(cc2cc1CN(CCc1ccccc1)Cc1nnnn1CC1CCCO1)OCO3 (stereo not given)	.	26	-2	-5	30*	12	17*
COc1ccc2c(C)cc(=O)oc2c1C	3	2	4	-5	54*	+	196*
COc1cccc(-c2nnc(-c3ccco3)o2)c1	1	7	0	-1	62*	+	+
SMILES	RecA splice inh	GDH-TPI counter-1	BJeLR lethal	PrPC TRFRET	FBA Mtb inh	Mtb FBA confirm	GDH-TPI counter-2
CCOC(=O)C1=C(COC(=O)/C=C/c2ccc(OC)cc2)NC(=O)NC1C (stereo not given)	.	17	.	1	3	.	.
Cc1ccn2cc(-c3cccc(NC(=O)C(C)C)c3)nc2c1	.	10	3	4	40*	113*	87*
Cc1ccc(Cn2c(C3CCCN3c3nc(-c4ccc(F)cc4)cs3)nc3cc(C(=O)NCCCO)ccc32)cc1 (stereo not given)	3	9	-9	6	70*	9	5
O=C(NC1CCCCN(Cc2cccc(Cl)c2)C1=O)c1ccc(Cl)cc1Cl (stereo not given)	.	.	.	1	.	.	.
COc1cc(OC)cc(C(=O)Nc2nc3ccc(S(C)(=O)=O)cc3s2)c1	-5	30	11	-4	2	.	.
CCOC(=O)c1nc2cc3n(c(C)c-2c1C)C(C)C(CC)=C3C (stereo not given)	-7	2	-3	-16	34*	+	181*
Nc1ncccc1C(=O)OCC(=O)N1CCN(S(=O)(=O)c2ccc(Cl)cc2)CC1	.	23	.	1	62*	9	-4
C[C@H]1COc2cc(NCCO)ccc2S(=O)(=O)N1	.	.	.	0	.	.	.
CSc1ccc(/C=C/C(=O)OCC(=O)NC(C)C)cc1	13	20	1	4	58*	98*	93*
CCOC(=O)NC[C@@]1(C(=O)OC)CC(=O)N(Cc2ccc(Cl)cc2)[C@@H]1c1ccc(OC)cc1	.	.	.	14	.	.	.
CC(C)NC(=O)Nc1cccc2c1O[C@H](CN(C)S(=O)(=O)c1ccccc1)[C@@H](C)CN([C@H](C)CO)C2=O	.	1	.	-1	39*	59*	61*
COc1ccc(CN2C(=O)[C@@](O)(c3cccn3C)c3cc(Br)ccc32)cc1	.	.	.	12	.	.	.
CCOC(=O)Cc1c(C)c2ccc(N(CC)CC)cc2oc1=O	.	9	3	-10	93*	58*	51*
O=c1[nH]cccc1-c1nc2cc(Cl)ccc2n1Cc1ccccc1	-1	1	9	-2	77*	5	-2
CC(=O)Nc1cc(-c2cccc(C)c2)cn2c(-c3ccc(S(C)(=O)=O)cc3)cnc12	.	14	.	-5	35*	1	-3
Cc1ccc(NC(=O)CN2CCN(C(=O)c3ccco3)CC2)cc1	1	1	-5	1	-1	.	.
O=c1cc(-c2ccccc2)[nH]n1-c1ccccc1	.	-3	.	-4	3	.	.
COc1ccc(C2C3=C(CC(C)(C)CC3=O)Nc3nc(C)nn32)cc1OC (stereo not given)	-1	12	-14	1	36*	+	+
Cc1ccc(/C=C2\OC(=O)c3ccccc32)cc1	-2	23	7	8	45*	-2	-6
CCOC(=O)c1cc2c(s1)-c1c(C)cccc1OC2	-14	17	-9	-4	82*	14	17*
COc1ccc(CNCC#Cc2ccccc2)cc1	.	.	.	0	.	.	.
CCN(CC)C(=O)CC[C@H]1CC[C@]2(CCCN(C(=O)c3ccno3)C2)O1	.	.	.	1	.	.	.
